Reference: the supplement of paper PMC6555819

What was measured:
Experiment in all cases: PBM binding z-score (relative to random genomic background probes); higher = stronger binding; sequences stand for … in GC…GCGATTGACAGCGTAGAATGAAGG
[1] = system: FXR:RXRa (NR concentration 270 nM, RXRa partner concentration 90 nM)
In short: (§1)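 Each nuclear receptor dimer, without ligand, was incubated for 1 h on custom Agilent 4×180K protein-binding microarrays. Binding was detected with antibodies against each partner (one per run), and scanned fluorescence was regression-normalized. The binding z-scores are referenced to random human genomic background probes.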

[2] = system: LXRa:RXRa (NR concentration 270 nM, RXRa partner concentration 90 nM)
In short: as §1

[3] = system: LXRa homodimer (NR concentration 270 nM)
In short: as §1

[4] = system: LXRb:RXRa (NR concentration 270 nM, RXRa partner concentration 90 nM)
In short: as §1

[5] = system: LXRb homodimer (NR concentration 270 nM)
In short: as §1

[6] = system: PPARa:RXRa (NR concentration 270 nM, RXRa partner concentration 90 nM)
In short: as §1

[7] = system: PPARg:RXRa (NR concentration 180 nM, RXRa partner concentration 90 nM)
In short: as §1

[8] = system: PPARg:RXRa 270nM:90nM, anti-RXR (NR concentration 270 nM, RXRa partner concentration 90 nM)
In short: as §1

[9] = system: PPARg:RXRa 30nM:10nM, anti-RXR (NR concentration 30 nM, RXRa partner concentration 10 nM)
In short: as §1

[10] = system: PPARg:RXRa 90nM:30nM, anti-RXR (NR concentration 90 nM, RXRa partner concentration 30 nM)
In short: as §1

[11] = system: PPARg:RXRa DBDmut IVT, anti-RXR (DBD mutation: RXRa K156A/R161A, NR concentration 270 nM, RXRa partner concentration 90 nM)
In short: as §1

[12] = system: PPARg:RXRa IVT, anti-PPARg (NR concentration 270 nM, RXRa partner concentration 90 nM)
In short: as §1

[13] = system: PPARg DBDmut:RXRa IVT, anti-PPARg (DBD mutation: PPARg1 K132A/R137A, NR concentration 270 nM, RXRa partner concentration 90 nM)
In short: as §1

[14] = system: PPARg DBDmut IVT, anti-PPARg (DBD mutation: PPARg1 K132A/R137A, NR concentration 270 nM)
In short: as §1

[15] = system: PPARg homodimer (NR concentration 180 nM)
In short: as §1

[16] = system: PXR:RXRa (NR concentration 270 nM, RXRa partner concentration 90 nM)
In short: as §1

[17] = system: PXR homodimer (NR concentration 270 nM)
In short: as §1

[18] = system: RARa:RXR (NR concentration 270 nM, RXRa partner concentration 90 nM)
In short: as §1

[19] = system: RARa homodimer (NR concentration 270 nM)
In short: as §1

[20] = system: RARb:RXRa (NR concentration 270 nM, RXRa partner concentration 90 nM)
In short: as §1

| Sequence | PBM binding z-score [1] | PBM binding z-score [2] | PBM binding z-score [3] | PBM binding z-score [4] | PBM binding z-score [5] | PBM binding z-score [6] | PBM binding z-score [7] | PBM binding z-score [8] | PBM binding z-score [9] | PBM binding z-score [10] | PBM binding z-score [11] | PBM binding z-score [12] | PBM binding z-score [13] | PBM binding z-score [14] | PBM binding z-score [15] | PBM binding z-score [16] | PBM binding z-score [17] | PBM binding z-score [18] | PBM binding z-score [19] | PBM binding z-score [20] |
| --- | --- | --- | --- | --- | --- | --- | --- | --- | --- | --- | --- | --- | --- | --- | --- | --- | --- | --- | --- | --- |
| TCTGCTAGGTCAACGATGGTCAGCTTATCTGCTA | 3.6 | 2.98 | -0.083 | 1.77 | -0.302 | 3.38 | 2.43 | 3.06 | 2.06 | 2.59 | 4.15 | 4.27 | 2.31 | 1.16 | 0.812 | 1.76 | -0.682 | 2.5 | -0.672 | 4.22 |
| TCTAGTTGGTCAAAGGTCACACACTCGAAATGCG | 6.09 | 5.91 | 4 | 5.53 | 1.76 | 6.56 | 11.6 | 10 | 10.4 | 12.2 | 3.69 | 6.56 | 2.18 | 2.02 | 6.43 | 6.12 | 1.83 | 7.45 | 3.65 | 5.09 |
| AGAATGAGGTTACCAAAGATCAAGGAAACGCTTG | 2.13 | 7.01 | 0.25 | 4.24 | -0.325 | 3.7 | 2.89 | 3.09 | 1.08 | 2.26 | 3.78 | 3.43 | 0.922 | 0.563 | 0.97 | 2.06 | -0.325 | 2.48 | -0.42 | 2.25 |
| CCTAGTTGGTCAGGAGGTCATACACCGGATATGA | 3.81 | 3.61 | 2.79 | 3.13 | 0.702 | 3.89 | 2.72 | 3.82 | 1.58 | 2.89 | 1.25 | 3.03 | 0.324 | 0.888 | 3.21 | 3.99 | 1.57 | 4.19 | 1.23 | 3.33 |
| ATATGTAGGTTATCGGGTCATTCTGTTTGCGCAT | 3.44 | 3.6 | 2.23 | 3.26 | 1.27 | 4.93 | 6.86 | 6.16 | 3.52 | 5.94 | 7.83 | 7.65 | 3.52 | 2.76 | 2.77 | 3.48 | 1.54 | 3.91 | 1.87 | 2.57 |
| CGAACTAGGTCATCCAGGCCAGTGAATACATTGA | 4.42 | 2.58 | 0.198 | 1.84 | -0.0916 | 4.97 | 7.7 | 6.3 | 3.77 | 5.63 | 7.88 | 8.53 | 3.15 | 2.65 | 2.08 | 1.61 | 0.572 | 2.4 | 0.167 | 3.91 |
| CCGACTGGGGCATAAGGTTATCATAAGCCAGCCC | 0.297 | 0.921 | -0.134 | 0.498 | -1.15 | 1.94 | 2.31 | 3.06 | 1.39 | 3.18 | 2.88 | 3.27 | -0.987 | -0.567 | 1.33 | 0.386 | 0.0103 | 1.34 | -0.22 | 1.32 |
| ATCGAAAGGTCGACGAGGTGATTATACACCGTTT | 4.8 | 3.43 | 0.0538 | 2.93 | 0.337 | 4.39 | 2.85 | 3.08 | 1.22 | 2.14 | 0.604 | 1.86 | 1.29 | 0.577 | 1.31 | 3.32 | 1.07 | 3.76 | 0.346 | 3.78 |
| TCTATTAGTTGAAGGGCACCCGACGAGTCCGTTT | 0.72 | 0.953 | 0.3 | 0.709 | 0.846 | 0.943 | 0.172 | 2 | 3.71 | 2.96 | 2.29 | 0.553 | 0.299 | 1.3 | 1.25 | 0.824 | 1 | 0.844 | 1.45 | 1.36 |
| CAAACTAGGTCAAGGTCAAAATCGGTTTGTGCCA | 6.5 | 5.02 | 3.14 | 4.66 | 1.58 | 6.16 | 9.66 | 7.73 | 6.38 | 7.81 | 8.64 | 9.04 | 2.23 | 3.4 | 2.8 | 4.7 | 1.74 | 4.78 | 1.1 | 5.1 |
| GCATATAGGTAATACAAGGTGAATGTCCGATTGT | 1.08 | 1.54 | 0.343 | 0.292 | -0.289 | 1.08 | 1.37 | 1.14 | 0.382 | 0.743 | 4.28 | 3.39 | 1.78 | 0.61 | 0.903 | 0.286 | 0.012 | 0.602 | 0.84 | 0.305 |
| ATCGCAAGGTCGAGGTGAGTATAGAGAAAGGGAA | 1.56 | 0.947 | -0.582 | 0.995 | -0.275 | 2.5 | 1.05 | 0.957 | 0.1 | 0.379 | -0.0497 | 1.28 | 0.589 | -0.0017 | -0.0351 | 1.04 | -0.378 | 1.52 | -0.173 | 2.75 |
| AGAATGAGGTTATACGTAGATCATGGAAGAAAGT | 2.28 | 2.35 | 0.00529 | 1.76 | 0.0323 | 3.28 | 2.34 | 2.58 | 1.01 | 1.79 | 3.69 | 2.6 | 1.46 | 0.947 | 1.21 | 1.25 | 0.482 | 1.77 | 0.298 | 1.53 |
| CCTACTGGGCCAAGGTCACTGATCAGTCAAAGCA | 3.03 | 2.64 | 0.281 | 2.79 | -0.518 | 4.1 | 4.17 | 4.62 | 2.22 | 3.93 | 4.22 | 4.98 | -0.183 | -0.598 | 2.26 | 3.02 | 0.241 | 3.49 | 0.0362 | 3.73 |
